Measurements: the supplement of paper PMC13380429

System: Vero E6 infected with SARS-CoV-2
Assay: inhibition of SARS-CoV-2 cytopathic effect; higher = more antiviral protection, active = above 15
Conditions: 48 h

Measured: inhibition of SARS-CoV-2 cytopathic effect

CCCC(=O)OCOC(=O)C1=C(C)NC(C)=C(C(=O)OC)C1c1cccc(Cl)c1Cl (stereo not given) [cleviprex]
inactive: 1 nM 3.04% | 8.33 nM 3.86% | 100 nM 2.92% | 833.33 nM 0.61% | 10000 nM 4.07%

CC(C)[C@H](CO)Nc1nc(Nc2cccc(Cl)c2)c2ncn(C(C)C)c2n1 [purvalanol-A]
inactive: 1 nM -1.59% | 8.33 nM -0.55% | 100 nM -0.26% | 833.33 nM 2.68% | 10000 nM -2.25%

CC(C)Cc1ccc([C@@H](C)C(=O)NCCO)cc1 (racemic) [mabuprofen]
inactive: 1 nM -1.95% | 8.33 nM -2.13% | 100 nM -0.66% | 833.33 nM -0.72% | 10000 nM -4.85%

O=C(/C=C/c1ccc(O)cc1)c1ccc(O)cc1O [isoliquiritigenin]
inactive: 1 nM -2.47% | 8.33 nM -0.17% | 100 nM 1.21% | 833.33 nM 0.63% | 10000 nM 10.8%

CCC(=O)O[C@H]1CC[C@H]2[C@@H]3CCC4=CC(=O)CC[C@]4(C)[C@H]3CC[C@]12C
inactive: 1 nM -13.2% | 8.33 nM -10.2% | 100 nM -12.5% | 833.33 nM -13.3% | 10000 nM -14%

CC1(CN2CCC(n3c(=O)[nH]c4ccccc43)CC2)OCc2ccccc2-n2cccc21 (stereo not given) [zaldaride]
inactive: 1 nM 4.94% | 8.33 nM -0.44% | 100 nM 4.25% | 833.33 nM -2.81% | 10000 nM -4.06%

CC(C)(C)NCC(O)c1cc(O)cc(O)c1 (stereo not given)
inactive: 1 nM -2.09% | 8.33 nM -0.61% | 100 nM -1.85% | 833.33 nM -0.02% | 10000 nM -0.76%

Cc1ccnc2c1CCCC2C(N)=S (stereo not given) [isotiquimide]
inactive: 1 nM 2.13% | 8.33 nM 1.38% | 100 nM 1.08% | 833.33 nM 1.85% | 10000 nM 2.59%

Cc1ncc([N+](=O)[O-])n1CC(O)CN1CCOCC1 (stereo not given) [morinidazole]
inactive: 1 nM -0.31% | 8.33 nM -0.21% | 100 nM -0.51% | 833.33 nM -1.22% | 10000 nM -0.64%

CS(=O)(=O)N(Cc1ccco1)C[C@@H](O)Cn1c2ccccc2c2ccccc21
inactive: 1 nM 3.16% | 8.33 nM 2.61% | 100 nM -0.72% | 833.33 nM 0.77% | 10000 nM 9.76%

CC(C)S(=O)(=O)NC[C@H](C)c1ccc(-c2ccc(CCNS(C)(=O)=O)cc2)cc1 [mibampator]
inactive: 1 nM -0.11% | 8.33 nM -1.29% | 100 nM -1.07% | 833.33 nM 1.62% | 10000 nM 4.07%

CCCC(=O)O [sodium-butyrate]
inactive: 1 nM -1.28% | 8.33 nM -0.1% | 100 nM 1.57% | 833.33 nM -0.53% | 10000 nM 0.24%

COc1ccc(C(CN(C)C)C2(O)CCCCC2)cc1 (stereo not given) [venlafaxine]
inactive: 1 nM 0.56% | 8.33 nM 0.96% | 100 nM 1.86% | 833.33 nM -0.35% | 10000 nM -0.29%

C=C(C)[C@@H]1CC[C@]2(CO)CC[C@]3(C)[C@H](CC[C@@H]4[C@@]5(C)CC[C@H](O)C(C)(C)[C@@H]5CC[C@]43C)[C@@H]12
inactive: 1 nM -5.94% | 8.33 nM -10.1% | 100 nM -7.13% | 833.33 nM -9.2% | 10000 nM -12.6%

O=C(OC[C@H]1O[C@@H](OC(=O)c2cc(O)c(O)c(OC(=O)c3cc(O)c(O)c(O)c3)c2)[C@H](OC(=O)c2cc(O)c(O)c(OC(=O)c3cc(O)c(O)c(O)c3)c2)[C@@H](OC(=O)c2cc(O)c(O)c(OC(=O)c3cc(O)c(O)c(O)c3)c2)[C@@H]1OC(=O)c1cc(O)c(O)c(OC(=O)c2cc(O)c(O)c(O)c2)c1)c1cc(O)c(O)c(OC(=O)c2cc(O)c(O)c(O)c2)c1 [tannic-acid]
inactive: 1 nM -0.39% | 8.33 nM 0.91% | 100 nM -0.77% | 833.33 nM -3.86% | 10000 nM -6.77%

O=C1N=C2SCCN2C(=O)C1Cc1ccc(Cl)cc1 (stereo not given) [nuclomedone]
inactive: 1 nM -1.33% | 8.33 nM -3.69% | 100 nM 0.26% | 833.33 nM 0.58% | 10000 nM -2.17%

Nc1nc(=O)c2sc(=O)n([C@@H]3O[C@H](CO)[C@@H](O)[C@H]3O)c2[nH]1
inactive: 1 nM 2.96% | 8.33 nM 0.81% | 100 nM -0.66% | 833.33 nM 1.35% | 10000 nM -1.43%

C[C@]12CCC(=O)C=C1CC[C@@H]1[C@@H]2CC[C@@]2(C)[C@H]1CC[C@]2(C)O [17-alpha-Methyltestosterone]
inactive: 1 nM 0.59% | 8.33 nM 1.3% | 100 nM -0.05% | 833.33 nM 1.19% | 10000 nM 1.92%

N#CCCCSC(=N)N [kevetrin]
inactive: 1 nM -0.54% | 8.33 nM -2.73% | 100 nM -3.7% | 833.33 nM -3.14% | 10000 nM -0.14%

COC(=O)c1ccccc1O [methyl-salicylate]
inactive: 1 nM 0.7% | 8.33 nM 2.86% | 100 nM 2.42% | 833.33 nM -0.42% | 10000 nM -3.74%
